# Screens as filed in PubChem BioAssay.
# Rows were chosen to be rich in hits. Some 19% of all compounds tested hit in one or more screens of this group.
# SW480 rereplic: induces DNA re-replication in SW480 colon adenocarcinoma cells; SW480 DNA re-replication, Hoechst DNA content imaging, 48 h; Potency, µM (titrated, usually from 46.1 µM), inactives show top-dose re-replication activation, most hits filed as activators; 340,000 tested, 1.8% active; further: potency means the concentration at half of the fitted maximal effect; % of control where 0% means no effect; nearly all actives have a fitted effect of over 55% in size
#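 Per well, 250 cells were exposed to pinned compound for 48 hr. Nuclear DNA was visualised with Hoechst (40 min, 37 C) and total object intensity recorded by fluorescence scanning.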
# IL-1B inflam inh: blocks inflammasome-driven IL-1 beta release. THP-1 LPS/ATP IL-1B secretion, AlphaLISA, 16 h; hits give low values. AID 743279. 360,000 tested, 4.7% active. activity change, % at 57.5 µM; in the data active means activity change below about -50%; inconclusive means mostly about -30% to -49%; further: on the % scale 0 is the no-effect control and ±100 the full control effect
#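 Secreted IL-1B measured by AlphaLISA bead assay after 16 h compound exposure of THP-1 cells; compounds (final up to 57.5 uM) added 1 h before LPS (250 ng/mL) and ATP (1.25 mM) stimulation; lower signal means less secretion.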
# MCF10A rerep: induces DNA re-replication in MCF 10a normal breast cells; Potency, µM (top dose mostly 46.1 µM), without a hit: at the top dose activity, positive = re-replication, usual class: activators; MCF 10A DNA re-replication, Hoechst nuclear intensity, 48 h; 350,000 tested, 2.9% active; further: potency means the concentration at half of the fitted maximal effect; % of control where 0% means no effect; nearly all actives have a fitted effect of over 50% in size
# DT40 TDP1 CPT: growth inhibition of DT40 Tdp1-/-;hTDP1 cells with camptothecin (screen for TDP1 inhibitors). chicken DT40 Tdp1-/-;hTDP1 cells + 20 nM CPT, ATP luminescence, 48 h. Potency, µM (highest dose often 46.2 µM), for inactives: at the highest dose activity change, negative = growth inhibition, actives largely listed as inhibitors. 420,000 tested, 12% active. AID 686979; further: potency means the concentration at half of the fitted maximal effect; on the % scale 0 is the no-effect control and ±100 the full control effect; nearly all actives have a fitted effect of over 55% in size
#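 Cell growth measured by CellTiter-Glo luminescence after a minimum 48 h, 37 C compound exposure with 20 nM CPT in Tdp1-knockout DT40 cells stably expressing hTDP1, seeded 400/well; qHTS titration format.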
# TDP1 cell noCPT: qHTS for Inhibitors of human tyrosyl-DNA phosphodiesterase 1 (TDP1): qHTS in cells in absence of CPT. 420,000 tested, 15% active. Potency, µM (titrated, usually from 46.2 µM), without a hit: at the highest dose activity change, negative = growth inhibition, usual class: inhibitors. DT40 Tdp1-/- hTDP1 cells, no CPT, ATP luminescence, 48 h. AID 686978, 2013; further: potency means the concentration at half of the fitted maximal effect; on the % scale 0 is the no-effect control and ±100 the full control effect; nearly all actives have a fitted effect of over 55% in size
#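 Compound effects on proliferation are scored in DT40 Tdp1-/-;hTDP1 cells in the absence of CPT. ATP levels (CellTiter-Glo luminescence) are recorded after a ≥48 hr, 37 °C incubation.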
# BCR signal inh: blocks chronic active B-cell receptor signaling; ABC-DLBCL IkBa-CBG/CBR reporter, luminescence ratio, 4 h; 340,000 tested, 0.05% active; Potency, µM (doses to about 46.1 µM), for the others: at the top dose activity change, negative = inhibition, usual class: inhibitors; active means well fitted inhibition curve with a large enough effect in the signal ratio, with a control signal flat, not every such curve was filed as active; inconclusive means small, poorly fitted or top-dose-only effect, or effect the other way, or a change in a side signal; the % refers to the signal ratio;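 further: potency means the concentration at half of the fitted maximal effect; plate controls were basal doxycycline-induced cells for no effect and cells given 10 µM MG132 for full effect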
#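 Compounds up to 46 uM were incubated four hours with TMD8 cells whose green CBG68 luciferase is fused to IkappaBalpha; red CBR luminescence normalised the signal, and concentration-effect curves were fitted to fusion, red and ratio data.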
# Active calls of the source: *; ? = inconclusive; / = no result shown; ! = not active in a repeat. Unless noted, the call rests on the fitted dose curve; in most records, active means well fitted curve in the direction sought with a large enough effect; inconclusive means small, poorly fitted or top-dose-only effect, or another doubt; inactive means no such curve, though single readings can be large; an effect the other way counts as inactive or inconclusive.
SMILES,SW480 rereplic,IL-1B inflam inh,MCF10A rerep,DT40 TDP1 CPT,TDP1 cell noCPT,BCR signal inh
CC(C)C[C@H]1COc2cccc(N3CCC[C@H]3CO)c2S(=O)(=O)N1,/,99,/,-22%,-20%,/
CC[C@]12c3[nH]c4cc(-c5ccco5)ccc4c3CCN1C(=O)[C@@H](CC(=O)NCCc1ccccn1)C[C@@H]2C(=O)N1CCN(C(=O)C2CC2)CC1,?,-23,-75%,?,?,?
CCc1cc(C(=O)Nc2cc(S(=O)(=O)N(CC)CC)ccc2N2CCOCC2)sc1C,-2%,-14,?,21µM*,?,-2%
Fc1cccc(Cl)c1Cn1nnc2c(NCc3ccccn3)ncnc21,0%,-59*,-2%,?,-25%,?
O=C(c1nn2c(C(F)(F)F)cc(-c3ccccc3)nc2c1Cl)N1CCN2CCCC2C1 (configuration not stated),-19%,-64*,0%,21µM*,?,-1%
O=C(c1ccc(F)cc1Cl)N1CCN(S(=O)(=O)c2cccs2)CC1,6%,-5,?,-17%,-20%,0%
COc1ccc(-c2nc(CSCC(=O)NC3CCCc4ccccc43)c(C)o2)cc1 (configuration not stated),15%,?,16µM*,?,?,2%
O=C(Nc1ccc(Oc2ccccc2)cc1)c1csc([C@H]2C[C@H](O)[C@@H](CO)O2)n1,/,46,/,16µM*,10µM*,/
CCN1C(=O)c2ccccc2S(=O)c2ccc(C(=O)N3CCN(c4cccc(Cl)c4)CC3)cc21 (configuration not stated),/,/,/,?,18µM*,/
O=C(Nc1cccc2ccccc12)N1CC=C(c2ccccc2)CC1,?,17,?,?,?,?
CCOc1ccc2[nH]c(C)cc(=O)c2c1,-4%,54,-8%,?,-26%,14%
Cc1ccc(C(O)c2ncc(-c3ccccc3F)[nH]2)c(C)c1 (configuration not stated),/,-2,/,?,?,/
C[C@H](NC(=O)/C(C#N)=C/c1ccc(O)c(O)c1)c1ccccc1,/,/,/,19µM*,19µM*,/
Cc1c(C(=O)OC2CCC(C)CC2)[nH]c2c1C(=O)CC(c1ccc(F)cc1)C2 (configuration not stated),/,/,/,?,18µM*,/
Cc1nc2c(sc(=S)n2Cc2ccco2)c(=O)n1CC(=O)Nc1cc(F)ccc1F,-5%,6,23µM*,12µM*,?,8%
O=C1NC[C@H](Cc2ccccc2)N(CC2CCN(CCC3CCCC3)CC2)C1=O,5%,10,?,-8%,-2%,/
O=C(OCc1cc(=O)n2ccsc2n1)c1ccc(OC(F)F)cc1,?,-9,12%,9%,-19%,-6%
O=C(OCC(=O)c1c[nH]c2ccccc12)c1ccco1,-2%,0,-4%,-18%,-21%,-2%
CC1Cc2ccccc2N1C(=O)COC(=O)CCc1nc2ccccc2c(=O)[nH]1 (configuration not stated),-3%,-14,?,29µM*,18µM*,6%
O=C(Nc1ccccc1)Nc1ccc(Br)cc1F,-6%,?,3%,15µM*,21µM*,?
CCC(=O)N1CCc2cc(S(=O)(=O)CCC(=O)NCc3ccccc3Cl)ccc21,/,/,/,?,-28%,/
COc1ccccc1Nc1nc(-c2sc(NC(=O)CC(C)C)nc2C)cs1,?,5,61%,?,?,1%
O=C1OC(c2ccccc2)(N(Nc2ccccc2)c2ccccc2)c2ccccc21 (configuration not stated),/,-3,/,?,23µM*,/
COc1cccc(CNS(=O)(=O)c2ccc(S(=O)(=O)N3CCCC3)cc2)c1,?,0,-1%,-3%,-23%,0%
